Cruzain inh Det: inhibitors of Trypanosoma cruzi cruzain with detergent. P25779. purified cruzain, Z-FR-AMC fluorescence, 0.01% Triton. AID 1478. actives 0.43% (n = 200,000). Potency, µM, without a hit: max response, negative = inhibition, usual class: inhibitors;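 note: plate controls were neutral wells for no effect and buffer without enzyme for full effect; nearly all actives have a fitted effect of over 40% in size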
Target sequence (P25779 123-467 limits assumed): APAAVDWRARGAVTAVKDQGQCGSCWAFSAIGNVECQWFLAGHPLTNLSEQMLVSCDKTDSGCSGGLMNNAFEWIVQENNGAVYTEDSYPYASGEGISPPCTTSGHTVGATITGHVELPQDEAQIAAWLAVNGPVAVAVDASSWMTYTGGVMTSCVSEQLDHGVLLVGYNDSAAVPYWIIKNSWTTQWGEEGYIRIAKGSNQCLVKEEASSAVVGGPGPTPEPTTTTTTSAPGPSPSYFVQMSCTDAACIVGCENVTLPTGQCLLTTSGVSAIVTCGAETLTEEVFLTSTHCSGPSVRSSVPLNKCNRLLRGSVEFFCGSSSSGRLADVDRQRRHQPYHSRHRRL
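Z-FR-AMC hydrolysis (2 uM substrate) by cruzain (1.5 nM) monitored kinetically at ex 360/em 450 nm after 15 min room-temperature compound exposure; 0.01% Triton X-100, pH 5.5, 5 mM DTT.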
Cruzain inh noDet: cruzain (T. cruzi) inhibition without detergent; P25779; purified cruzain, Z-FR-AMC fluorescence, no detergent; Potency, µM, for the others: max response, negative = inhibition, actives largely listed as inhibitors; actives 2.3% (n = 200,000); AID 1476;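 note: plate controls were enzyme without inhibitor for no effect and buffer without enzyme for full effect; nearly all actives have a fitted effect of over 40% in size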
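Detergent-free condition (0.00005% Triton X-100) in acetate buffer pH 5.5 with DTT. 1.5 nM enzyme and compound were pre-mixed 15 min, then 2 uM Z-FR-AMC substrate added; reaction progress from fluorescence change between first and third reads (60 s).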
NS1 function inh: blocks influenza NS1 protein function | actives 0.4% (n = 270,000) | Potency, µM (series often up to 46.1 µM), inactives show at the top dose activity, positive = more growth; calls by dose curve; note: actives are rising curves; nearly all actives have a fitted effect of over 50% in size
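S. cerevisiae expressing influenza A NS1, grown in glucose, washed, then diluted 1:100 into pH 6.0 -URA galactose medium with 23 nl compound. Growth recovery read as OD600; NS1-free strain serves as control.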
Numbers without * were called inactive; ? = inconclusive; / = not tested or not shown. This is one part of a sample in which hits are shown more often than they occur. Unless noted, calls come from the whole dose curve; as a rule, active = well fitted curve in the direction sought with a large enough effect; inconclusive = small, poorly fitted or top-dose-only effect, or another doubt; inactive = no such curve, though single readings can be large; an effect the other way counts as inactive or inconclusive. Potency is the fitted concentration of half-maximal effect.

SMILES	Cruzain inh Det	Cruzain inh noDet	NS1 function inh
COCCNc1ccc(-c2nc(-c3ccco3)no2)cc1[N+](=O)[O-]	-2.6%	3.16µM*	/
CN(C)S(=O)(=O)c1cc(NC(=O)c2cc(=O)c3ccccc3o2)ccc1Cl	/	/	22.0%
Cc1ccc(S(=O)(=O)N(CCCO)Cc2cc3c(C)ccc(C)c3[nH]c2=O)cc1	2.2%	?	2.7%
C=CCNC(=O)C1CC(=O)N(c2ccc(OCC(=O)Nc3ccc(C)cc3)cc2)C1 (stereo not given)	-20.0%	-3.6%	3.7%
CC1=C(C(=O)Nc2ccc(C)cc2C)C(c2cccs2)n2nc(SCc3ccc(Cl)cc3)nc2N1 (stereo not given)	-0.2%	2.5%	/
O=C(Oc1ccc2c(-c3ccccc3)cc(=O)oc2c1)c1cccs1	-5.5%	6.31µM*	15.7%
CCCCn1cnc2c(sc3nc4c(cc32)CSC(C)(C)C4)c1=O	-9.7%	-9.6%	4.2%
O=C1O/C(=C/c2ccccc2)N=C1c1ccccc1	12.6µM*	15.8µM*	-0.1%
CCCn1c(=NC(=O)c2ccc3c(c2)OCO3)c(C#N)cc2c(=O)n3cccc(C)c3nc21	3.7%	-11.3%	-62.9%
Cc1ccc(S(=O)(=O)N2CCOCC2)cc1NC(=O)COC(=O)CNC(=O)c1ccc(C(C)(C)C)cc1	-2.3%	?	-6.2%
Cc1c(NC(=S)NC(=O)c2cc3ccccc3o2)c(=O)n(-c2ccccc2)n1C	-4.4%	19.3%	-0.7%
Cn1c(=O)c(C(=O)c2ccccc2)nc2ccccc21	-2.1%	-7.5%	3.4%
CC(=O)OCC#CCSc1nnc(-c2cccc(Br)c2)o1	-5.4%	-9.9%	/
CN1C(=O)/C(=C/c2cc(N=Nc3ccccc3)ccc2O)SC1=S	-4.7%	15.8µM*	-3.5%
COc1ccc(-c2c3c([nH]c(=S)c2C#N)CCC3)cc1	-1.1%	15.8µM*	24.4%
COc1ccc(CC(=O)Nc2ccc(/C(C)=N/NC(=O)c3ccc(OC)cc3OC)cc2)cc1	/	/	-3.9%
Fc1ccc(C2CC(c3ccco3)=NN2c2ccccc2)cc1 (stereo not given)	-3.3%	?	11.3%
O=C(Nc1cccc(-c2nc3ccccc3[nH]2)c1)c1cccc(NC(=O)c2ccco2)c1	10µM*	5.01µM*	4.4%
Cc1cc(=O)[nH]c(N/N=C/c2ccc(O)c(O)c2)n1	/	/	5.3%
CC1=C(c2ccc(F)cc2)S(=O)(=O)NC1=NCc1ccccc1F	-1.6%	-6.3%	/
Cc1c(Cl)cccc1NC(=O)Nc1c[nH]c(=O)[nH]c1=O	1.6%	20µM*	/
CC(/C=N/N1CCN(c2ccc(C)cc2)CC1)=C\c1ccccc1	-1.0%	-29.3%	9.9%
O=c1[nH]nc(N2CCOCC2)c(=O)[nH]1	/	/	-1.1%
CC(C)OC(=O)c1c(NC(=O)c2cnn3c2NC(c2ccccc2)CC3C(F)(F)F)sc2c1CCCC2 (stereo not given)	3.4%	?	-4.8%
CCN(CC)C(c1ccc(F)cc1)c1nnnn1CC1CCCO1 (stereo not given)	-2.3%	-2.6%	0.7%
SMILES	Cruzain inh Det	Cruzain inh noDet	NS1 function inh
COC(=O)c1ccc(NC(=O)CSc2nc(=O)cc(N)n2-c2ccccc2)cc1	/	/	-0.7%
O=S(=O)(c1ccc2nc(Nc3ccccc3)ccc2c1)N1CCCCC1	/	/	-15.0%
CCNc1ccc(C(=O)OCC(=O)c2cc(C)n(Cc3ccc4c(c3)OCO4)c2C)cc1[N+](=O)[O-]	-2.7%	15.8µM*	17.0%
O=C(O)c1ccc(COc2ccc3c4c(c(=O)oc3c2)CCC4)o1	-4.1%	0.0%	-1.4%
O=C(CCN1C(=O)/C(=C/c2ccc3c(c2)OCO3)SC1=S)Nc1ccc(C(=O)O)cc1	/	/	1.2%
CCC(=O)Oc1oc(-c2ccccc2)nc1C=Nc1ccccc1OC	-17.7%	-15.1%	-47.4%
CCc1ccc2occ(CC(=O)Nc3c(C(=O)Nc4ccc(Cl)cc4)oc4ccccc34)c2c1	-1.9%	10µM*	/
CCOC(=O)c1sc(NC(=O)CSc2nc3c(cc2C#N)CCCCCC3)c(C#N)c1C	-3.1%	?	-7.6%
Cc1cc(C)nc(SCC(=O)N/N=C\C(Br)=C\c2ccccc2)n1	-7.1%	6.1%	-0.3%
COc1ccc(S(=O)(=O)N2CCC(CN3C(=O)c4cccc5cccc(c45)C3=O)CC2)cc1	-3.3%	25.1µM*	?
COc1ccc(-c2sc(NC(C)=O)nc2-c2ccccc2)cc1	-10.4%	13.6%	12.5%
COc1ccc(CN2CCN(C(C)C(=O)N(C)Cc3cccc(F)c3)CC2)cc1OC (stereo not given)	/	/	4.2%
O=C(Nc1ccc(Cl)cc1)N1CCN(c2ccc3nnc(-c4ccccc4)n3n2)CC1	-4.7%	?	/
COc1cc(S(=O)(=O)NCc2ccccc2)ccc1Br	-7.2%	-9.5%	-9.1%
Cc1ccc(C2CC(c3cccs3)=NN2C(=O)c2ccc(Br)o2)cc1 (stereo not given)	-9.4%	7.94µM*	16.7%
O=C(COc1cc(Cl)ccc1Cl)Nc1ccc2c(c1)CCC2	-1.0%	25.1µM*	4.6%
O=C(c1ccc(S(=O)(=O)N2CCCC2)cc1)N1CCC(CN2C(=O)c3cccc4cccc(c34)C2=O)CC1	/	/	7.4%
O=C(Nc1nnc(SCc2ccc(F)cc2)s1)c1ccco1	1.5%	-17.2%	-121.2%
COc1ccc(-c2nnc(SCC(=O)N3CCN(c4ccccc4)CC3)o2)cc1OC	-3.7%	0.0%	10.4%
CN1CCN(S(=O)(=O)c2cccc(C(=O)Nc3sc4c(c3-c3nc5ccccc5[nH]3)CCCC4)c2)CC1	-6.1%	15.8µM*	?
CC(=O)c1sc(NC(=O)c2cc(-c3ccccc3)nn2-c2ccccc2)nc1C	-5.9%	-15.8%	14.6%
O=C(c1ccccc1)c1nc2ccccc2n(CCCn2c(=O)c(C(=O)c3ccccc3)nc3ccccc32)c1=O	-0.6%	10µM*	27.9%
COCCOc1cc(NC(=O)c2sccc2Oc2ccc([N+](=O)[O-])cc2F)c(Cl)cc1Cl	1.0%	15.8µM*	18.5%
COc1ccc(Nc2sc(C(=O)c3ccccc3)c(N)c2C(=O)Nc2cc(C)ccc2C)c(OC)c1	-1.1%	10µM*	/
Cc1ccc(S(=O)(=O)N(CC(=O)Nc2ccc(Cl)c([N+](=O)[O-])c2)C2CCCCC2)cc1	-6.0%	12.6µM*	?
SMILES	Cruzain inh Det	Cruzain inh noDet	NS1 function inh
CC(C)c1ccc(S(=O)(=O)c2nnn3c2nc(NCCc2ccccc2)c2sccc23)cc1	0.2%	10µM*	/
COc1cc(OC)c(NC(=O)N2CCc3c(sc4c3CCCC4)C2c2ccccc2)cc1Cl (stereo not given)	0.2%	10µM*	/
COc1ccccc1CNC(=O)C(C)n1ccc2cc(S(=O)(=O)N3CCCC3)ccc21 (stereo not given)	-4.7%	1.6%	/
COc1ccc(OC)c(C(=O)c2c(N)c(-c3nc(-c4ccc(C)c(C)c4)cs3)c3ccccn23)c1	-1.9%	-6.0%	/
COc1cccc2cc(C(=O)Nc3ccccc3C)/c(=N/O)oc12	/	/	-3.0%
Cc1cc([N+](=O)[O-])ccc1-c1ccc(C2Nc3ccccc3C(=O)N2O)o1 (stereo not given)	-5.4%	20µM*	-127.2%
CC1Cc2ccccc2N1c1ncnc2c1nnn2Cc1ccccc1Cl (stereo not given)	-21.2%	25.1µM*	2.2%
CCCSc1nc2c([nH]c3ccccc32)c(=O)n1C	0.0%	-3.6%	/
COc1ccc(Oc2ncc3nc(-c4cccs4)c(=O)n(Cc4cccs4)c3n2)cc1	3.9%	7.94µM*	/

High-throughput results as filed in PubChem.
